34 compounds from PubChem BioAssay (NCI) can be followed below.

This is part of a sample that, as a whole, favours compounds with a hit. Of some 83,000 tested, about 20% had one in any assay.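 Interpretation: 100, growth as untreated; towards 0, rising growth inhibition; 0, no net growth; 0 to -100, cell death. Compounds scoring below 10 were considered active.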 Unmarked numbers belong to inactive results. Activity calls are given as the source filed them.

The experiment has as its system SK-MEL-2 melanoma. Put plainly: NCI-60 one-dose screen, 48 h (100 = growth as untreated, 0 = no growth, -100 = all killed). The following applies: 10 µM unless noted.
On to `CCC(=O)Nc1ccc(-c2nc(-c3cccc(O)c3)c(-c3ccnc(Br)c3)[nH]2)cc1`, for which the growth was 65.9%. Consider `NC(=O)c1c(NC(=O)c2cccc(OC(F)(F)F)c2)sc2c1CCC(=O)C2`, for which the growth is 105%. Then `COc1cc(C2=NN(C(C)=O)C(c3ccc(N4CCOCC4)cc3)C2)cc(OC)c1OC` (centres undefined), with 97%; and `CCC(=O)Nc1cc(Nc2cc(NC3CC3)n3ncc(C#N)c3n2)ccc1C`, with 32.6%; and `O=C(CSc1ccc(-c2nc3ccccc3[nH]2)cn1)N1CCN(c2ccccc2F)CC1`, with 88.4%.

For `NCCN1CCN(c2nc(-c3ccccc3)nc3nc(-c4ccccc4)oc23)CC1`, the growth is 102%. To `CCN(CC)Cc1c(-c2cccc(OC(F)(F)F)c2)[nH]c2ccc(N3CCCC3)cc2c1=O` belongs 106%; to `C#C[C@]1(O)CC[C@H]2[C@@H]3CC=C4c5sc(-c6ccc(OC)cc6)nc5CC[C@]4(C)[C@H]3CC[C@@]21C`, 53.8%; to `C#C[C@]1(O)CC[C@H]2[C@@H]3CC=C4c5sc(Nc6cc(OC)ccc6OC)nc5CC[C@]4(C)[C@H]3CC[C@@]21C`, 31.8%.

For `O=C(Nc1cccc(-c2nc(-c3ccc(NC(=O)c4cccnc4)cc3Cl)no2)c1)Nc1ccc(NC(=O)C2CC2)c(C(F)(F)F)c1`, the growth was -55% (active). Then `O=C(Nc1ccc(-c2nc(-c3cccc(O)c3)c(-c3ccnc(Br)c3)[nH]2)cc1)c1ccccc1`, with 10.3%; and `COc1ccccc1N1CCN(C2=NN=C(c3cccc(Cl)c3)c3ccccc3C2)CC1`, with 0.738% (active); and `O=C(NNc1nc2cc(F)c(F)cc2n2cccc12)c1ncccn1`, with 34.5%.

Regarding `O=C(CN1C(=O)CSC1=O)Nc1ccc(C(=O)/C=C/c2cc3ccccc3nc2Cl)cc1`, the growth is 88.5%. With `O=C(C[n+]1ccnc2ccccc21)c1ccc(O)c(O)c1`, the growth was 77.7%. Take `Cn1ccnc1C(=O)/C=C/c1ccc(C(=O)Nc2ccc(NC(=O)CCNC(=O)c3csc(Br)n3)cc2)cc1`: the growth is 109%. To `COc1ccc(Oc2ccc(C3CC(c4cc(OC)c(OC)c(OC)c4)=NN3C(C)=O)cc2)cc1` (centres undefined) belongs 49%; to `O=C1/C(=C/c2ccccc2[N+](=O)[O-])Oc2ccc(O)cc21`, 75%; to `O=c1c2ccccc2nc(COc2ccccc2)n1/N=C/C=C/c1ccccc1`, 94.5%.

Regarding `C#C[C@]1(O)CC[C@H]2[C@@H]3CC=C4c5sc(C6CC6)nc5CC[C@]4(C)[C@H]3CC[C@@]21C`, the growth is 90%. To `Cc1ccc(S(=O)(=O)N/N=C/c2cn(-c3ccc(F)cc3)nc2-c2ccc(S(C)(=O)=O)cc2)cc1` belongs 102%; to `C#C[C@]1(O)CC[C@H]2[C@@H]3CC=C4c5sc(-c6ccccn6)nc5CC[C@]4(C)[C@H]3CC[C@@]21C`, 70.7%; to `CCOC(=O)c1c(NC(=O)c2cccc(C(F)(F)F)c2)sc2c(CN3CCN(C)CC3)c(O)ccc12`, 94.7%. Then `CCOC(=O)Nc1ccc(-c2nc(-c3cccc(O)c3)c(-c3ccnc(Br)c3)[nH]2)cc1`, with 34.4%; and `COc1ccc(NS(=O)(=O)c2ccc(-c3cnc(C4CC4)o3)cc2)cc1Cl`, with 49.9%; and `O=S(=O)(Nc1ccc(I)c(Cl)c1)c1ccc(-c2cnc(C3CC3)o2)cc1`, with 43.7%. Then `O=S(=O)(Nc1ccc2c(c1)OC(F)(F)O2)c1ccc(-c2cnc(C3CC3)o2)cc1`, with 41.3%; and `O=C(CN1CCN(c2cc(=O)n(-c3ccccc3)c3ccccc23)CC1)Nc1ccc([N+](=O)[O-])cc1`, with 101%; and `CN(c1ccc(Cl)cc1)S(=O)(=O)c1ccc(-c2cnc(C3CC3)o2)cc1`, with 63.7%.

`O=C(/C=C/c1cn(-c2ccccc2)nc1-c1ccc(Cl)cc1)c1cc2ccccc2oc1=O`: the growth is 88%. In the case of `O=C1C[C@@H](c2ccccc2)Oc2c(Cc3ccccc3O)c(O)c(Cc3cc(Cc4cc(Cc5ccccc5O)ccc4O)ccc3O)c(O)c21`, the growth was 110%.

`CCC(CC)N1C(=O)/C(=c2\sc3n(c2=O)C2C(NN=3)N(CC)C(=O)N2CC)c2ccccc21` (centres undefined): the growth was 59.4%. As to `COC(=O)Nc1ccc(-c2nc(-c3cccc(O)c3)c(-c3ccnc(Br)c3)[nH]2)cc1`, the growth is 77.8%. In the case of `CC(=O)Nc1ccc(NC(=O)Nc2cccc(-c3nc(-c4ccc(NC(=O)c5cccs5)cc4Cl)no3)c2)cc1C(F)(F)F`, the growth is -61.4% (active).
